Laboratory results as given in PubChem BioAssay (EPA / NIEHS).
Active and inactive are the calls of the source. How the source made its calls: active means hit-call score of the fitted dose curve at least 0.9, where 1 is the maximum; inactive means score below 0.9.

Experiments:
[1] = ATG_CRE_CIS: Attagene CIS-FACTORIAL HepG2 Assay for human cAMP Responsive Element (CRE) binding protein 3 (AID 2282926); conditions: HepG2 CRE cis-reporter, Attagene multiplexed mRNA; actives raise or lower the signal
Summary of the method: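 HepG2 cells transiently transfected with cis-element-driven multiple reporter transcription units; CRE reporter mRNA measured 24 h after dosing by RT-PCR, 6-FAM labelling, HpaI digestion and capillary electrophoresis. Bidirectional fit versus DMSO baseline.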

[2] = biological target: CCAAT/enhancer-binding protein beta (Homo sapiens) (UniProt P17676); assay: ATG_C_EBP_CIS: Attagene CIS-FACTORIAL HepG2 Assay for human CCAAT/Enhancer Binding Protein (C/EBP) beta (AID 2282927); conditions: HepG2 Attagene cis-factorial transcription factor reporter; actives raise or lower the signal
Sequence of CCAAT/enhancer-binding protein beta (Homo sapiens) (P17676 whole entry, looked up): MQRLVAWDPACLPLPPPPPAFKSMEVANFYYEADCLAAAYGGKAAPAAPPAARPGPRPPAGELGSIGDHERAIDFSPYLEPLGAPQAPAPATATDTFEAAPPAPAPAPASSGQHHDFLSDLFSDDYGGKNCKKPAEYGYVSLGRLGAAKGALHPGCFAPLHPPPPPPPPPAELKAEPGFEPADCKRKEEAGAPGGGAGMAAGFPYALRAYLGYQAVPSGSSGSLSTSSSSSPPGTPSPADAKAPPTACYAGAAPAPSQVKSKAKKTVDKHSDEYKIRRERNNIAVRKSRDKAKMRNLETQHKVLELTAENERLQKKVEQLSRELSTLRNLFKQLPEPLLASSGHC
Summary of the method: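 HepG2 transiently transfected with multiplexed reporter units under cis-regulatory promoters reporting endogenous C/EBPb activity. After 24 h exposure, reporter mRNA assayed by RT-PCR, fluorescent labelling, HpaI digestion and capillary electrophoresis; bidirectional fitting versus DMSO.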

[3] = ATG_CMV_CIS: Attagene CIS-FACTORIAL HepG2 Assay for human CMV (Internal Marker) (AID 2282928); conditions: HepG2 CMV promoter reporter, transcription factor profiling; actives raise or lower the signal;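 further: endpoint acts as a background internal control marker rather than a target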
Summary of the method: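 Endogenous transcription factor activity read in HepG2 via transfected cis-promoter reporter units. After 24 h dosing, reporter mRNA measured by RT-PCR/capillary electrophoresis; gain or loss of signal fit relative to DMSO.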

[4] = ATG_DR4_LXR_CIS: Attagene CIS-FACTORIAL HepG2 Assay for human Liver X Receptor (LXR), DR4 submotif (AID 2282929); conditions: HepG2 Attagene DR4 cis-reporter, mRNA transcription; actives raise or lower the signal
Summary of the method: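 Fluorescence intensity of labelled reporter cDNA fragments, separated by capillary electrophoresis, gives the signal. HepG2 cells bearing cis-regulated reporter constructs were treated 24 h; activity fitted bidirectionally relative to DMSO negative control.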

[5] = biological target: Aryl hydrocarbon receptor (Homo sapiens) (UniProt P35869); assay: ATG_Ahr_CIS: Attagene CIS-FACTORIAL HepG2 Assay for human Aryl Hydrocarbon Receptor (Ahr) (AID 2282930); conditions: HepG2 AhR cis-factorial reporter transcription; actives raise or lower the signal
Sequence of Aryl hydrocarbon receptor (Homo sapiens) (P35869 whole entry, looked up): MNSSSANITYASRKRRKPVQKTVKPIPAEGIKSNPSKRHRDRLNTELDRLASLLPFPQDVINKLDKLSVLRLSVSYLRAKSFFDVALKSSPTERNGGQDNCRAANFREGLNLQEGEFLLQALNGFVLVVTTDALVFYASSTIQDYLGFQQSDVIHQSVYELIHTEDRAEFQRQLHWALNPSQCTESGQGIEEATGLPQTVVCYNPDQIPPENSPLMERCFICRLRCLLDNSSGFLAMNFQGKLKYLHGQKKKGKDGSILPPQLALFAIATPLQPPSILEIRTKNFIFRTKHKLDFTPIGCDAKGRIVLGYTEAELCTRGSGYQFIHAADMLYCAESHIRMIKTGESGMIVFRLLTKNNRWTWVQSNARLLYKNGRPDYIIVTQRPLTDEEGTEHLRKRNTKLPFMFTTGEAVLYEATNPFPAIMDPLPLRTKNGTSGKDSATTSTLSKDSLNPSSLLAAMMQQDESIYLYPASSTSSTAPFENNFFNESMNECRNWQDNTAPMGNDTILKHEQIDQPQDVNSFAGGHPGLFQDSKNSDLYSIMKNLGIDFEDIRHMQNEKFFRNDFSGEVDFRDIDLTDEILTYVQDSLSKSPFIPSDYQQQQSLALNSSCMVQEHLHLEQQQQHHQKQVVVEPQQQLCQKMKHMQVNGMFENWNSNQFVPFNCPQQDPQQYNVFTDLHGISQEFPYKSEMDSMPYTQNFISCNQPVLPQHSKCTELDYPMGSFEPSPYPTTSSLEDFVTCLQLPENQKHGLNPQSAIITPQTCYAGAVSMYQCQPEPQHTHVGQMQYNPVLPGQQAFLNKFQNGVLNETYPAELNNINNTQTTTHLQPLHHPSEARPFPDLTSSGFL
Summary of the method: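 HepG2 cells transiently transfected with cis-element-driven multiplexed reporter units; endogenous AhR activity read as reporter mRNA 24 h after dosing, via RT-PCR, 6-FAM labelling, HpaI digestion and capillary electrophoresis. Bidirectional fit relative to DMSO.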

[6] = ATG_AP_1_CIS: Attagene CIS-FACTORIAL HepG2 Assay for human Activator Protein 1 (AP-1) (AID 2282931); conditions: HepG2 Attagene cis-factorial AP-1 reporter mRNA; actives raise or lower the signal
Summary of the method: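 Multiplexed HepG2 reporter assay, 24 h dosing. mRNA induction detected by RT-PCR plus capillary electrophoresis. Activity fitted in both directions against DMSO.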

[7] = ATG_AP_2_CIS: Attagene CIS-FACTORIAL HepG2 Assay for human Activator Protein 2 (AP-2) (AID 2282932); conditions: HepG2 AP-2 cis-reporter, Attagene transcription factor profiling; actives raise or lower the signal
Summary of the method: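 Multiplexed mRNA reporter assay in HepG2: cis-regulated units report endogenous factor activity after 24 h treatment. Fluorescence from capillary electrophoresis of RT-PCR products gives the signal, with DMSO as baseline.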

[8] = ATG_BRE_CIS: Attagene CIS-FACTORIAL HepG2 Assay for human Bone Morphogenetic Protein (BMP) Response Element (BRE) (AID 2282933); conditions: HepG2 BMP response element reporter, Attagene transcription factor profiling; actives raise or lower the signal
Summary of the method: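 After a 24 h chemical treatment, transiently transfected HepG2 cells were lysed for RNA; reporter transcripts were quantified by fluorescent RT-PCR and capillary electrophoresis, normalised to DMSO.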

[9] = biological target: Retinoic acid receptor alpha (Homo sapiens) (UniProt P10276); assay: ATG_DR5_RAR_CIS: Attagene CIS-FACTORIAL HepG2 Assay for human Retinoic Acid Receptor Alpha (RARE), DR5 submotif (AID 2282934); conditions: HepG2 Attagene cis-factorial RARE DR5 reporter, mRNA; actives raise or lower the signal;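 on AC50: reporter responds to endogenous RAR alpha beta and gamma in HepG2 not RARA alone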
Sequence of Retinoic acid receptor alpha (Homo sapiens) (P10276 whole entry, looked up): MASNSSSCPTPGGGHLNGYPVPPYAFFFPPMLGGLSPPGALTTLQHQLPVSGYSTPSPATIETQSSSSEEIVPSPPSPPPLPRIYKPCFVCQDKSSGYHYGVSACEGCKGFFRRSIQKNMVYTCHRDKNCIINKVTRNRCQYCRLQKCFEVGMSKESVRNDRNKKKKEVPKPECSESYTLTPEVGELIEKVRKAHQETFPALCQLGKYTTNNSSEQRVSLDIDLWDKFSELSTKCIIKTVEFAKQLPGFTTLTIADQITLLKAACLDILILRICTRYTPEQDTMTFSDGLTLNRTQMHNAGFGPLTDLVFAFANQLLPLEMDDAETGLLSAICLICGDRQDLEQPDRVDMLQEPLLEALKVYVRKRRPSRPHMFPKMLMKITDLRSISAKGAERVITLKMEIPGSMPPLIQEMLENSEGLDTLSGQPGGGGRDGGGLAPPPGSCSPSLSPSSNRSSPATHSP
Summary of the method: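 HepG2 cells transiently transfected with multiplexed reporter units; DR5 cis-element drives reporter through endogenous transcription factors. After 24 h dosing, reporter mRNA quantified by RT-PCR, fluorescent labeling, HpaI digestion and capillary electrophoresis; bidirectional fitting versus DMSO.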

[10] = biological target: Transcription factor E2F1 (Homo sapiens) (UniProt Q01094); assay: ATG_E2F_CIS: Attagene CIS-FACTORIAL HepG2 Assay for human E2F Transcription Factor 1 (AID 2282935); conditions: HepG2 Attagene cis-reporter, E2F reporter RNA transcripts; actives raise or lower the signal
Sequence of Transcription factor E2F1 (Homo sapiens) (Q01094 whole entry, looked up): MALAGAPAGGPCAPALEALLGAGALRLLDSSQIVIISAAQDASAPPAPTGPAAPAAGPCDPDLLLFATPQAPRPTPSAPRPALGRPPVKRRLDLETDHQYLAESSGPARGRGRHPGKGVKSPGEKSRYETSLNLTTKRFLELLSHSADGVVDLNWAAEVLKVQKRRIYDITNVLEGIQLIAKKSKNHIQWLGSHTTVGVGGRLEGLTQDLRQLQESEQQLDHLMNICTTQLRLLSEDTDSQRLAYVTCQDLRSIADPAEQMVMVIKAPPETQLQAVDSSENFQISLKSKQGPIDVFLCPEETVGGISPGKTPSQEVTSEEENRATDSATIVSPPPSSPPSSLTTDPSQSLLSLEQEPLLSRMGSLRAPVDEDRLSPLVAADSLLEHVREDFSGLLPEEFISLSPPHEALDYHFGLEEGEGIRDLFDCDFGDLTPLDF
Summary of the method: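 Measures reporter transcript levels via RT-PCR with capillary electrophoresis detection in HepG2 cells harboring cis-regulated reporter units; 24 h post-dose; bidirectional curve fitting with DMSO as baseline.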

Measured: AC50

O=C(CCCCCCCCc1cccnc1)N1CCC(C=C(c2ccccc2)c2ccccc2)CC1
active: [1] 14.5 µM | [2] 9.03 µM | [3] 14 µM | [4] 14.4 µM | [5] 0.874 µM | [6] 9.05 µM | [7] 56.3 µM | [8] 3.07 µM | [9] 1.66 µM
inactive: [10]

CC(C)=CCCC(C)=CC=O
active: [1] 162 µM | [4] 183 µM | [5] 78.9 µM | [6] 137 µM | [8] 139 µM
inactive: all other assays above

CCOc1cccc(-n2cc(C(=O)N3CCN(c4cc(C(=O)O)c5ccccc5c4)CC3)nc2-c2ccc(C)cc2)c1
active: [4] 25.1 µM | [6] 18.4 µM | [8] 54.7 µM | [9] 26 µM
inactive: all other assays above

C=CCCCCCCCCC(=O)O
inactive: all assays above

CNS(=O)(=O)c1cc(C(=O)N2CCC(CCN3C4CCC3CC(n3c(C)nc5ccccc53)C4)(c3cccc(F)c3)CC2)c(Cl)cc1F (configuration not stated)
active: [4] 7.55 µM
inactive: all other assays above

COC(=O)c1ccccc1O
active: [4] 26.1 µM
inactive: all other assays above

NC(=O)NO
active: [5] 100 µM
inactive: all other assays above

Cc1ccc(O)cc1
inactive: all assays above

O=c1n(CC2CO2)c(=O)n(CC2CO2)c(=O)n1CC1CO1 (configuration not stated)
active: [1] 44.5 µM | [2] 75.7 µM | [6] 4.4 µM
inactive: all other assays above

Cc1c(-c2cccnc2)c2ccccc2n1CCCCC(=O)O
inactive: all assays above

O=C(O)CCN(C1(C(=O)NO)CCCC1)S(=O)(=O)c1ccc(Oc2ccc(F)cc2)cc1
inactive: all assays above

O=C(O)c1cccc(Oc2ccccc2)c1
inactive: all assays above

O=C(O)CC(O)C(=O)O (configuration not stated)
inactive: all assays above

Cn1c(=O)c2c(ncn2C)n(C)c1=O
inactive: all assays above

CC(O)CN(CCN(CC(C)O)CC(C)O)CC(C)O (configuration not stated)
inactive: all assays above

Nc1cccc(N)c1
inactive: all assays above

CCCCCCCCCCCCCCCO
active: [3] 56.6 µM | [4] 57.7 µM
inactive: all other assays above

CC(C)=CCC/C(C)=C/CO
not listed: [9]
inactive: all other assays above

C1=CCCC=CCCC=CCC1
active: [3] 135 µM | [4] 100 µM | [6] 161 µM
inactive: all other assays above

COc1ccc2sc(C(=O)Nc3nnn[nH]3)c(OC(C)C)c2c1
active: [3] 26.9 µM | [4] 158 µM | [6] 27 µM | [8] 41.8 µM
not listed: [9]
inactive: all other assays above

CCCCC(CC)COC(=O)CCCCCCCCC(=O)OCC(CC)CCCC (configuration not stated)
active: [1] 25.2 µM
not listed: [9]
inactive: all other assays above

CC(=O)OCCC(C)C
inactive: all assays above

CCOCCO
inactive: all assays above

CCOCCOCCOCCO
inactive: all assays above

Cc1[nH]cnc1C[C@H]1CCc2c(C)c3ccccc3n2C1=O
active: [1] 29.7 µM | [4] 42.1 µM | [8] 29.7 µM
inactive: all other assays above

Nc1ccc(Nc2ccccc2)cc1
active: [3] 36.7 µM
inactive: all other assays above

O=C(O)c1cccc(N(Cc2cccnc2)c2ccc(OC(F)F)c(OC(F)F)c2)c1
inactive: all assays above

Cn1c(=O)cc(Oc2ccc(F)cc2F)c2cnc(NCC(C)(C)O)nc21
not listed: [9]
inactive: all other assays above

Oc1ccc2c(c1)-c1ccccc1C2
inactive: [6] | [7] | [10]
active: [1] 44.4 µM | [2] 74 µM | [3] 4.28 µM | [4] 1.79 µM | [5] 2.53 µM | [8] 84.4 µM | [9] 27.5 µM

CCNc1ccccc1
inactive: all assays above

O=c1[nH]c2ccc(S(=O)CCN3CCC(Cc4ccc(F)cc4)CC3)cc2o1 (configuration not stated)
active: [4] 173 µM | [8] 100 µM
inactive: all other assays above

CC[C@H](C)C(=O)O[C@H]1C[C@@H](C)C=C2C=C[C@H](C)[C@H](CC[C@@H]3C[C@@H](O)CC(=O)O3)[C@H]21
active: [4] 52.4 µM
not listed: [9]
inactive: all other assays above

CN(C)c1ccc(N=NS(=O)(=O)O)cc1
active: [5] 7.46 µM | [6] 43.8 µM
inactive: all other assays above

CC/C(=C\C(=N/O)C(N)=O)C(C)[N+](=O)[O-] (configuration not stated)
inactive: all assays above

COC(=O)c1c(Cl)c(Cl)c(C(=O)OC)c(Cl)c1Cl
not listed: [9]
inactive: all other assays above

CCCCCCc1ccc(O)cc1O
active: [3] 33.4 µM | [4] 44.4 µM
inactive: all other assays above

CC(C)=CCC/C(C)=C\CO
not listed: [9]
inactive: all other assays above

COc1cccc(-c2ccc(/C=C\CN3CCCCCC3)cc2Cl)c1
active: [6] 16.2 µM | [8] 17.4 µM
not listed: [9]
inactive: all other assays above

CCOC(=O)COc1ccc2c(c1)CC(NCC(O)c1cccc(Cl)c1)CC2 (configuration not stated)
active: [1] 33 µM
inactive: all other assays above

CCc1cc(SCc2sc(-c3ccc(C(F)(F)F)cc3)nc2CN2CCN(c3ccc(OC)cc3)CC2)ccc1OCC(=O)O
active: [4] 3.68 µM | [5] 17.4 µM | [8] 18.2 µM | [10] 1.9 µM
inactive: all other assays above

CC(=O)OC[C@H]1O[C@@](COC(C)=O)(O[C@H]2O[C@H](COC(C)=O)[C@@H](OC(C)=O)[C@H](OC(C)=O)[C@H]2OC(C)=O)[C@@H](OC(C)=O)[C@@H]1OC(C)=O
active: [5] 53 µM
inactive: all other assays above

CC(C)=CCCC(C)CCO (configuration not stated)
inactive: all assays above

CNCc1ccc(NC(=O)c2c[nH]c3c2C(=O)CCC3)cc1
active: [5] 4.66 µM
inactive: all other assays above

CC(C)CCCCCCCOC(=O)CCCCC(=O)OCCCCCCCC(C)C
active: [5] 64.9 µM | [9] 18 µM
inactive: all other assays above
